PLK1 PBD block = qHTS for Inhibitors of PLK1-PDB (polo-like kinase 1 - polo-box domain): Primary Screen | Serine/threonine-protein kinase PLK1 (Homo sapiens), P53350 | Potency, µM, for the others: max response, negative = inhibition, hits mostly inhibitors | 2.8% of 360,000 active | Plk1 PBD binding of FITC phosphopeptide, fluorescence polarization; note: series mostly up to about 57 µM; nearly all actives have a fitted effect of over 65% in size
Gal4-VP16 FLuc = VP16 counterscreen qHTS for inhibitors of ROR gamma transcriptional activity | 3.5% of 310,000 active | AID 2546, 2010 | Drosophila S2 Gal4-VP16 UAS-luciferase, luminescence, 20 h | Potency, µM (titrated, usually from 53.6 µM), for inactives: top-dose activity, negative = inhibition, usual class: inhibitors;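 note: Gal4-VP16 expression switched on by copper sulfate through the metallothionein promoter; nearly all actives have a fitted effect of over 50% in size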
Sfp PPTase inh = qHTS Assay for Inhibitors of Bacillus subtilis Sfp phosphopantetheinyl transferase (PPTase). 4'-phosphopantetheinyl transferase ffp (Bacillus subtilis), Q9F4F7. Biochemical Sfp PPTase activity, qHTS. Potency, µM, inactives show largest response in the series, negative = inhibition, hits mostly inhibitors. 3.5% of 310,000 active. AID 1490, 2009;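 note: the enzyme is Sfp with the accession as filed and its product quenches rhodamine fluorescence; 0% = enzyme reaction without inhibitor and -100% = no enzyme wells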
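Reaction rates are the 30-min fluorescence difference (ex 525, em 598 nm) in wells containing 15 nM Sfp, 5 uM rhodamine-CoA and 12.5 uM BHQ-2-YbbR at pH 7.6 with 10 mM MgCl2.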
ALDH1A1 block = qHTS Assay for Inhibitors of Aldehyde Dehydrogenase 1 (ALDH1A1); Potency, µM (series often up to 75.3 µM), for inactives: top-dose activity, negative = inhibition, actives largely listed as inhibitors; Purified ALDH1A1, NADH fluorescence, propionaldehyde substrate; 7.3% of 220,000 active; active = well fitted inhibition curve with a large enough effect, not every such curve was filed as active; inconclusive = small, poorly fitted or top-dose-only effect, or another doubt; inactive = no such curve, though single readings can be large or run the other way;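 note: plate controls were no enzyme wells and a reference inhibitor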
RORgamma inh = qHTS for inhibitors of ROR gamma transcriptional activity | Drosophila S2 Gal4-RORgamma UAS-luciferase reporter, 20 h | AID 2551, 2010 | Nuclear receptor ROR-gamma (Mus musculus), P51450 | 5.4% of 310,000 active | Potency, µM (top dose mostly 53.6 µM), inactives show at the highest dose activity change, negative = inhibition, hits mostly inhibitors; note: nearly all actives have a fitted effect of over 60% in size
Target sequence (P51450 whole entry, looked up, the tested form may be a part): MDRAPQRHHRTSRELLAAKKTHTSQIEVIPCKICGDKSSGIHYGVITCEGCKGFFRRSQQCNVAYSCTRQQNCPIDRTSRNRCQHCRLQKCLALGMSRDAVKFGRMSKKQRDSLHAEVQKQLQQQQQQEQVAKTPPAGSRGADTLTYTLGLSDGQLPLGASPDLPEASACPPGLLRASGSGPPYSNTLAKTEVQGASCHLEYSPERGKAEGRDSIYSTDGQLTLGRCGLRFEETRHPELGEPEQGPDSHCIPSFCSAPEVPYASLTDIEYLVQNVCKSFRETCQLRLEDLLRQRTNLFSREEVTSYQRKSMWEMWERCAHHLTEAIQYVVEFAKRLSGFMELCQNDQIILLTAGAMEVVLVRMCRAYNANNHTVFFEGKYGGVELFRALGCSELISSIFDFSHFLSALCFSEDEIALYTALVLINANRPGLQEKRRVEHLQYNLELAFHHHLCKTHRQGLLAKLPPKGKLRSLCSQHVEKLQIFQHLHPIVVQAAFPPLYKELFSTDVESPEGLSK
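Using a luciferase readout, inhibitors were identified by reduced reporter activity in Drosophila cells coexpressing a copper-inducible Gal4–ROR gamma fusion and UAS-driven Photinus luciferase, incubated 20 hr after 700 uM copper sulfate.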
* = called active by the depositor; ? = inconclusive; · = not tested or not shown; [ ] = another dose, or the depositor's remark. Sampled rows, rich in hits. Any-hit rate of the full collection: about 12%. Unless noted, calls come from the whole dose curve; as a rule, active = well fitted curve in the direction sought with a large enough effect; inconclusive = small, poorly fitted or top-dose-only effect, or another doubt; inactive = no such curve, though single readings can be large; an effect the other way counts as inactive or inconclusive. Unless noted, % is set by controls: 0 for no effect and ±100 for the full control effect; potency is the fitted concentration of half-maximal effect.

SMILES	PLK1 PBD block	Gal4-VP16 FLuc	Sfp PPTase inh	ALDH1A1 block	RORgamma inh
CS(=O)(=O)N1CCN(c2ccc(C(=O)NC34CC5CC(CC(C5)C3)C4)cc2[N+](=O)[O-])CC1	27µM*	-18%	-9%	?	?
COC(=O)c1cc(Cl)c(NC(=O)c2ccc(C(C)(C)C)cc2)cc1OC	2%	-7%[0.365 µM]	14µM*	?	?
CC(=O)c1c(N2CCN(c3cccc(Cl)c3)CC2)nc(=S)n(-c2ccccc2)c1C	-17%	?	23%	-3%	20µM*
CCC1(CC)NC(=O)N(CC(=O)Nc2sc3c(c2C(N)=O)CCC3)C1=O	-25%	-2%	-15%	22µM*	14%
C[C@H](CO)N1C[C@H](C)[C@@H](CN(C)S(=O)(=O)c2ccccc2F)Oc2ncc(Br)cc2C1=O	-8%	·	·	·	·
Cc1cnc(C(=O)Nc2nc(-c3ccccc3)cs2)cn1	-10%	4.5µM*	-28%	7%	4.5µM*
O=C1/C(=C/c2c[nH]c3ccccc23)CCC/C1=C\c1c[nH]c2ccccc12	18%	?	50µM*	1.3µM*	11µM*
CCc1nc2ccc(C(=O)NCc3ccc4c(c3)OCO4)cn2c1N(CC)Cc1cccc(Br)c1	-6%	·	·	·	·
O=S(=O)(Nc1ccc2c(c1)OCCO2)c1cccc2nsnc12	-11%	-8%	2%	25µM*	-8%
CCOC(=O)c1cc(C#N)c(SCC(=O)c2cc(C#N)c(SC)nc2C)[nH]c1=O	?	20%	32µM*	1.3µM*	42%
CC(=O)N(C)c1ccc(NC(=O)/C=C/c2ccccc2Cl)cc1	0%	18µM*	-10%	-2%	1.1µM*
COc1ccccc1NC(=O)N1c2ccc(F)cc2CCC1C (stereo not given)	0%	-4%	-13%	22µM*	2%
CCC1(c2ccccc2)NC(=O)N(CC(=O)Nc2ccc3c(c2)CCC3)C1=O (stereo not given)	-2%	·	·	·	·
CCCn1cnc2c(c1=O)c1nc3ccccc3nc1n2Cc1ccccc1OC	·	0%	8%	4µM*	-21%
CCOC(=O)C1CCN(C(=O)COc2ccc(S(=O)(=O)N3CCCC3)cc2C)CC1	-16%	7%	-2%	18µM*	17%
COC(=O)N/N=C\c1cc(Br)ccc1OCc1ccccc1	-7%	7%	10%	-2%	?
COc1ccc(/C=C/C(=O)NC(=S)Nc2ccc(C(=O)O)cc2)cc1	-19%	-4%	3%	?	2%
COc1ccc(C(=O)C[n+]2cc(-c3ccc(OC)cc3)n3c2CCCC3)cc1	1%	-5%	9%	-2%	39%
CC(=O)N1CCN(c2ccccc2NC(=O)COc2cc(C)ccc2C(C)C)CC1	-7%	0%	-6%	-1%	-40%
O=C(CSc1nnc2c(n1)[nH]c1ccccc12)OCc1ccccc1	0%	2%	12%	-7%	18%
C=CCn1c(-c2ccoc2)n[nH]c1=S	-12%	18µM*	-27%	?	11µM*
CCOC(=O)c1c(-c2ccc(C)o2)csc1NC(=O)CSc1nnc(C)s1	-9%	?	22µM*	?	?
CCC(=O)N1CCc2cc(Br)c(S(=O)(=O)CCC(=O)NCCc3ccccc3)cc21	-16%	·	·	·	·
CCCc1ccc(S(=O)(=O)N2CCN(C(=O)CN3C(=O)NC(C)(C4CC4)C3=O)CC2)cc1 (stereo not given)	-2%	·	·	·	·
CCOc1ccc(NC(=S)N(CCOC)C(C)c2ccco2)cc1 (stereo not given)	-1%	?	19%	·	8.9µM*
SMILES	PLK1 PBD block	Gal4-VP16 FLuc	Sfp PPTase inh	ALDH1A1 block	RORgamma inh
COC(=O)c1cc(=O)n(CCc2ccccc2)c(=Nc2ccc(F)cc2)s1	1%	-28%	-4%	0%	8.9µM*
O=S1(=O)CC/C(=N\Nc2ccccc2)c2ccsc21	-18%	26%[10 µM]	-14%	25µM*	?
COC(=O)c1ccc(CNC(=O)c2ccc3c(c2)S(=O)(=O)N=C2CCCCCN23)cc1	-4%	·	·	·	·
Cc1cc(N)n(-c2ccc(S(=O)(=O)c3ccc(C(C)C)cc3)cc2)n1	-9%	18%	9%	35µM*	?
CCn1c(O)c(N=NC(=O)c2cccnc2)c2cc(Br)ccc21	0%	3%	-3%	?	25%
C/C(=N\NC(=S)Nc1ccc(C)cc1)c1cccc(N)c1	-12%	13µM*	29%	-11%	2.8µM*
CCOc1ccc(-c2nc(=S)[nH][nH]2)cc1	-20%	22µM*	?	25µM*	5µM*
C#CCN1C=C(C(=O)OCC)C(C)N(Cc2ccccc2I)S1(=O)=O (stereo not given)	1%	·	·	·	·
N=c1ccn2c(n1)OCC1C2O[C@@H](O)[C@H]1O (stereo not given in full)	·	-17%	-11%	7%	-4%
CCN(CC)S(=O)(=O)c1ccc(C(=O)NCC(c2ccc(OC)cc2)N2CCOCC2)cc1 (stereo not given)	-9%	-11%	1%	0.71µM*	23%
Cc1c(C(=O)NCCO)[n+](=O)c2ccccc2n1[O-]	·	-9%	-13%	·	2%
Cc1c(CC(=O)N2CCN(C(=O)C3COc4ccccc4O3)CC2)c(=O)oc2cc(O)c(Cl)cc12 (stereo not given)	-5%	-7%	4%	·	-11%
COc1ccc(CN(C)CCc2ccccn2)cc1OC	-4%	-2%	50µM*	?	-11%
O=c1c(-c2ccccc2)nc2cnc(N3CCOCC3)nc2n1-c1ccccc1	·	-3%	-5%	?	2%
Oc1ccccc1Nc1nc(NCc2ccco2)c2ccccc2n1	6%	-25%	25µM*	·	?
COc1ccc(-c2nc(C(=O)N3CCN(C)CC3)sc2-c2ccc(OC)cc2)cc1	·	-6%	?	?	-16%
Cc1cc(F)cc(-c2cc(C(=O)NCc3ccco3)[nH]n2)c1	-9%	·	·	·	·
COC(=O)C1(CC(C)C)C=C2C(=C(C)C(=O)C2C)CN1 (stereo not given)	·	-16%	1%	?	1%
CCOc1ccc(NC(=O)CSc2nc3cccnc3n2CC)cc1	-6%	1%	11%	-3%	-12%
COc1ccc(C(=O)CSc2nnnn2Cc2ccccc2)cc1	2%	-8%	-5%	13µM*	1%
CCOC(=O)c1c(NC(=O)COC(=O)Cn2cnc3ccccc32)sc2c1CCC(C)C2 (stereo not given)	-14%	-21%	-18%	7.9µM*	9%
COCCNC(=O)CNC(=S)N(Cc1ccccc1)Cc1cccnc1	-2%	-3%	19%	-4%	-10%
Cc1cc(NC(=O)CSc2nc(CCC3CCCC3)nc3ccccc23)no1	0%	-9%[0.365 µM]	16%	?	8%
COc1ccc(C(=O)N/C(=C\c2ccco2)C(=O)OCc2ccco2)cc1	-8%	24%	7%	·	44%
CCCn1c(SCC(=O)NCc2ccc(F)cc2)n[nH]c1=O	21µM*	-7%	20%	2%	-6%
C/C=C1\COC(C(=O)NCc2cccc(OC)c2OC)(C(F)(F)F)C=C1C=C(C)C (stereo not given)	·	-2%	-5%	·	16%
CCN(CC)C(=O)C1=C(C)N(Cc2ccc(F)cc2)C(=O)C(CC(=O)NCC2CCCCC2)C1 (stereo not given)	2%	·	·	·	·
